# Measured values published in PubChem BioAssay AID1851 (National Center for Advancing Translational Sciences (NCATS), 2009).
# Out of some 16,000 compounds screened, about 4,000 (25%) were called active. About 26% were inconclusive and are not listed. Calls follow the shape of the dose curve; as a rule, active = well fitted curve in the direction sought with a large enough effect; inconclusive = small, poorly fitted or top-dose-only effect, or effect the other way; inactive = no such curve, though single readings can be large or run the other way. Only a sample is shown.
# Biological target: Cytochrome P450 2C9 (Homo sapiens) (UniProt P11712)
# Test: Cytochrome panel assay with activity outcomes
# Details: recombinant CYP, pro-luciferin dealkylation, luminescence, p450-cyp2c9; series mostly up to 57.1 µM; activity, negative = inhibition: at the top concentration
# % is scaled to controls: 0 for no effect and ±100 for the full control effect.
# Chain of Cytochrome P450 2C9 (Homo sapiens) (P11712 whole entry, looked up): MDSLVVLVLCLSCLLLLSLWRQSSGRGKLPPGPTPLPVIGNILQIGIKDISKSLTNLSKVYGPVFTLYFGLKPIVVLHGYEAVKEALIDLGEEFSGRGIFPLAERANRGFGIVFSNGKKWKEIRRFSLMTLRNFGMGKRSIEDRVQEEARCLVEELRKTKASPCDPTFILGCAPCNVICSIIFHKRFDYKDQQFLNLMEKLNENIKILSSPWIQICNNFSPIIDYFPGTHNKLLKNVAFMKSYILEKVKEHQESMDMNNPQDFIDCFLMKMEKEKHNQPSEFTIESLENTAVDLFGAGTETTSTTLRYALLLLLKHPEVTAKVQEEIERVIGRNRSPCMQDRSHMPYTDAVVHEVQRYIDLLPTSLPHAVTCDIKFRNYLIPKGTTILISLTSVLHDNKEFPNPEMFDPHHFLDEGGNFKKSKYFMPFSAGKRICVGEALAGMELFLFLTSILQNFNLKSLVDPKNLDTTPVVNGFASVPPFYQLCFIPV
Structure (SMILES),"activity, negative = inhibition",AC50
O=C1NCCCC1C(=O)Nc1ccccc1C(F)(F)F (centres undefined),-18.4% (inactive),–
O=C(CNS(=O)(=O)c1ccc(Br)s1)N1CCC(N2CCCCC2)CC1,–,inactive
O=C(COC(=O)c1ccccc1Nc1cccc(C(F)(F)F)c1)NCc1ccco1,–,3.16 µM (active)
Nc1ncnc2c1ncn2[C@@H]1O[C@@H](C(=O)NC2CC2)[C@H](O)[C@@H]1O,26.2% (inactive),–
Cc1ccccc1-c1ccc2ncnc(N3CCNCC3)c2c1,4.82% [at 2.29 µM] (inactive),–
NC1=C2NC=N[C@@H]2N(C/C=C\c2ccccc2)C=N1,1.29% [at 11.4 µM] (inactive),–
O=c1ccc(NS(=O)(=O)c2ccc(Cl)cc2)cn1Cc1ccc(Cl)c(Cl)c1,–,1.78 µM (active)
CC(C)=NOCc1ccc(-c2cc(-c3ccccc3)no2)cc1,12% [at 11.4 µM] (inactive),–
O=C(c1cc(C(F)(F)F)cc(C(F)(F)F)c1)N1CCC2(CCN(Cc3ccccc3)CC2)CC1,-0.296% (inactive),–
CN1CCN(c2ccncc2S(=O)(=O)N2CCN(C)CC2)CC1,14.6% [at 11.4 µM] (inactive),–
CCCCOc1ccc(C(=O)N/C(=C\c2ccc(OC)cc2)C(=O)OCc2ccco2)cc1,–,2.82 µM (active)
CC(/C=N/n1c(-c2cccnc2)n[nH]c1=S)=C\c1ccccc1,–,10 µM (active)
COc1cccc(C2=CC(c3ccccc3)n3nnnc3N2)c1 (centres undefined),–,0.501 µM (active)
COCCSc1nnc(NC(=O)C(C)(C)C)s1,-21.4% (inactive),–
CO/N=C(/C)CCC(=O)OC[C@@H]1O[C@H](C#Cc2ccccc2)C=C[C@@H]1Oc1ccc(C)cc1,-2.9% [at 11.4 µM] (inactive),–
O=C(c1cc(Br)ccc1O)c1cc(Br)ccc1O,–,0.1 µM (active)
COc1c(N2CCN(C(=S)Nc3ccc(F)cc3)C(C)C2)c(F)cc2c(=O)c(C(=O)O)cn(C3CC3)c12 (centres undefined),-20.8% (inactive),–
Cc1cc(=O)oc2cc(O)c(CN(C)CC(=O)O)cc12,-0.896% [at 11.4 µM] (inactive),–
Cc1ccc(C)c(-c2cc(C(=O)NCc3cccs3)c3ccccc3n2)c1,–,1.26 µM (active)
Cc1ccc(NC(=O)CN2CCC(NC(=O)Cc3ccccc3)CC2)cc1C,–,15.8 µM (active)
CCC(=O)N1CCN(C(=O)c2ccccc2)CC1,7.52% (inactive),–
CCCCCCCCCCCCCCCC(=O)NC(C)C,-0.628% (inactive),–
CCCNC(=O)OC[C@@H]1O[C@H](CCO/N=C\C[C@H]2C=C[C@H](OC(C)=O)[C@@H](COC(C)=O)O2)C=C[C@@H]1Oc1ccc(OC)cc1,-11.7% [at 11.4 µM] (inactive),–
N/N=C1/c2ccccc2N[C@H]1OC(=O)Nc1cccc(Cl)c1,-11.6% [at 11.4 µM] (inactive),–

Structure (SMILES),"activity, negative = inhibition",AC50
Cc1cc2nc(C3CCCN(C(=S)Nc4ccccc4)C3)[nH]c2cc1C (centres undefined),-19% (inactive),–
CCCCCCC(C)n1cc(C(C)=O)c(=O)[nH]c1=O (centres undefined),-56.9% (inactive),–
OCCCCNCc1ccc(OCc2ccccc2Cl)cc1,15.7% (inactive),–
COc1ccc2cc3cc(C(=O)NCc4ccccn4)oc3nc2c1,17.7% (inactive),–
CCNc1ncc2nc(-c3ccc(Cl)cc3)c(=O)n(Cc3ccc(F)cc3)c2n1,16.8% (inactive),–
CCOC(=O)c1c(-c2ccc(C)o2)csc1NC(=S)NC(=O)N(C)C,–,10 µM (active)
Cc1cnc(CNc2cc(-c3ccccc3C)ncn2)cn1,-11.2% [at 2.29 µM] (inactive),–
CC1=NC(C)(C)Cc2ccccc21,-5.09% (inactive),–
Cc1cccc(C)c1OCC(O)CNC(C)(C)C (centres undefined),-10.3% (inactive),–
CN(Cc1ccco1)c1nc(-c2cccnc2)nc2ccccc12,-8.92% [at 2.29 µM] (inactive),–
NC(=S)N/N=C/c1ccccc1OCc1cccc(Cl)c1,–,1.58 µM (active)
COc1ccc(Oc2ncc3nc(-c4ccc(Cl)cc4)c(=O)n(C)c3n2)cc1,-9.75% (inactive),–
Cc1ccccc1Oc1ccc(-c2nc(N)nc(N)n2)cc1,–,8.91 µM (active)
COC(=O)c1sccc1-c1ccc(C(=O)Nc2cccnc2)o1,–,5.01 µM (active)
CCCc1nnc(NC(=O)CCC(=O)NCc2ccccc2OC)s1,-27% (inactive),–
CC(C)NC(=O)N1CCC2(CC1)CCN(C(=O)c1cccc(F)c1)CC2,27.3% (inactive),–
CCCN1C2=NCCCN2c2ccccc21,-8.01% (inactive),–
N[C@@H](C(=O)O)c1cc(O)ccc1Cl,24.1% (inactive),–
CS(=O)(=O)c1ccccc1-c1nc(-c2cc(C(F)(F)F)cc(C(F)(F)F)c2)no1,17% (inactive),–
Cc1ccc(OCC(=O)NNC(=O)CCc2ccccc2)cc1,-12.1% (inactive),–
Cc1ccc(N=Nc2c(N)n(-c3ccccc3)[nH]c2=O)cc1,–,7.94 µM (active)
COc1ccc(CCN2C(=O)C(O)=C(C(=O)c3ccco3)C2c2cccs2)cc1OC (centres undefined),–,1.41 µM (active)
CCOC(=O)c1ccc(OC(=O)CCCCCN=C(N)N)cc1,6.9% (inactive),–
C=C(Br)CN(C)CC(=C)Br,2.22% [at 11.4 µM] (inactive),–

Structure (SMILES),"activity, negative = inhibition",AC50
CCCCOc1ccc(-c2nnn(CC(=O)c3c[nH]c4ccccc34)n2)cc1,-13.3% (inactive),–
COC(=O)c1ccc(C23CC2(C(NP(=O)(c2ccccc2)c2ccccc2)c2ccccc2)C3)cc1 (centres undefined),–,10 µM (active)
Cc1ccccc1/C=C\C1=NCCN1,16.2% (inactive),–
C[C@@H]1CC[C@H]2C(=O)N3[C@@H](CC[C@@H](C)[C@@H]3c3ccc(Br)cc3)C(=O)N2[C@@H]1c1ccc(Br)cc1,–,3.98 µM (active)
CC(C)(C)c1ccc(OCC(=O)NNC(=O)Cc2cccs2)cc1,28.7% (inactive),–
COc1ccc(-c2cnnn2-c2ccc(NC(=O)c3ccco3)cc2)cc1OC,–,2.24 µM (active)
Cc1cc2ccc(OC(=O)c3ccc(N=C(N)N)cc3)cc2oc1=O,3.7% [at 11.4 µM] (inactive),–
CCn1c(CCCc2nc3c([nH]2)c(=O)n(C)c(=O)n3C)nc2c1c(=O)n(C)c(=O)n2C,6.37% [at 11.4 µM] (inactive),–
O=C(Nc1ccccc1C(=O)NCC1CCCO1)c1ccc(Cl)cc1Cl (centres undefined),–,10 µM (active)
O=C(Nc1c[nH]c(=O)[nH]c1=O)Oc1ccccc1,1.86% [at 11.4 µM] (inactive),–
Oc1ccc2ccccc2c1Cc1c(O)ccc2ccccc12,–,2 µM (active)
Cc1cc(N2CCN(c3nc4ccccc4s3)CC2)n2ncnc2n1,4.71% (inactive),–
O=C(NCc1ccccc1)c1ccc2c(c1)C(=O)N(CC1CCCO1)C2=O (centres undefined),-20.4% (inactive),–
O=C1[C@H]2[C@H]3[C@H](O)[C@H](O)C/C(=N/OCc4ccccc4)[C@H]3CC[C@@H]2C(=O)N1Cc1ccc2c(c1)OCO2,-16.6% [at 11.4 µM] (inactive),–
CC(=O)N(C)c1nnc(-c2cnccn2)s1,25.9% (inactive),–
Cc1cccc(C)c1NC(=O)C(c1ccccc1)N1CCC1=O (centres undefined),5.54% (inactive),–
Cc1cc(C)c(NC(=O)CSc2nnc(Cc3cccn3C)n2-c2ccc(F)cc2)c(C)c1,–,10 µM (active)
COc1cc2c(cc1OC)C(CCN)=NCC2,-3.31% [at 11.4 µM] (inactive),–
Cn1c(=O)c(-c2ccc(Cl)cc2)nc2cncnc21,3.26% (inactive),–
CCc1nnc(NC(=O)CCC(=O)NCc2ccccc2OC)s1,-7.86% (inactive),–
FC(F)(F)c1ccccc1-c1nc(NC2CC2)c2ccccc2n1,12.1% [at 2.29 µM] (inactive),–
O=C(O)c1nn(-c2ccc(Cl)cc2)c2c1C(=O)c1ccccc1C2=O,-5.15% [at 11.4 µM] (inactive),–
CCN(CC)CCOC(=O)C(c1ccccc1)c1ccccc1,-4.53% [at 25.6 µM] (inactive),–
Cc1cccc(N(CC(=O)NCCSCc2ccco2)S(=O)(=O)c2ccccc2)c1,–,4.47 µM (active)

Structure (SMILES),"activity, negative = inhibition",AC50
COc1cc2nc3c(c([Si](C)(C)C(C)(C)C)c2cc1OC)Cn1c-3cccc1=O,–,15.8 µM (active)
N=c1c(C(=O)NC2CCCC2)cc2c(=O)n3ccccc3nc2n1C1CCCC1,-18.4% (inactive),–
COC(=O)C1CCC(C)(C(=O)Nc2ccccc2)C1(C)C (centres undefined),–,7.94 µM (active)
Cc1cc(C)c(S(C)(=O)=O)c(Oc2ccc(C(C)(C)C)cc2)n1,–,7.08 µM (active)
CCOC(=O)CCN1C(=O)[C@H]2[C@H]3[C@H](O)[C@H](O)C/C(=N/OC/C=C(\C)CCC=C(C)C)[C@H]3CC[C@@H]2C1=O,3.33% [at 11.4 µM] (inactive),–
O=C(O)[C@@H]1[C@@H](C(=O)Nc2ncccn2)[C@@H]2C=C[C@@H]1O2,2.98% [at 11.4 µM] (inactive),–
FC(F)(F)c1cccc(-c2nc3nc(Cl)c(Cl)nc3[nH]2)c1,–,3.98 µM (active)
CO/N=C\[C@@H](C)[C@H](OCc1ccccc1)C(C)C,-6.92% [at 11.4 µM] (inactive),–
CCCSc1nc(SCC(=O)NCc2ccccc2)c2c3c(sc2n1)COC(C)(CC)C3 (centres undefined),–,3.98 µM (active)
CCN(c1ccccc1)c1cc(NC)[n+](C)c(C)n1,5.78% (inactive),–
O[C@]1(c2ccccc2)c2ccccc2NC2=NCCN21,3.96% [at 11.4 µM] (inactive),–
O=C(/C=C/c1ccccc1)NC(NC(=S)Nc1ccc(Cl)cc1)C(Cl)(Cl)Cl (centres undefined),–,0.562 µM (active)
CCCNC(=O)OC[C@@H]1O[C@H](CCO/N=C(\C)CCN2CCc3nc(-c4ccccc4)c(-c4ccccc4)cc3C2)C=C[C@@H]1Oc1ccc(OC)cc1,–,2 µM (active)
CN(C)C(=O)c1ccc(-c2ccc3ncnc(Nc4ccccc4)c3c2)cc1,15.4% [at 2.29 µM] (inactive),–
CC(C)(C)OC(=O)N1CCCC1C(=O)NCCc1ccccc1 (centres undefined),-29.8% (inactive),–
CN1CCN(c2ncc3nc(-c4cc(F)cc(F)c4)c(=O)n(Cc4cccs4)c3n2)CC1,-23.5% (inactive),–
CS(=O)(=O)c1ccc(-c2cc(Br)sc2-c2ccc(F)cc2)cc1,–,0.794 µM (active)
CN(Cc1ccco1)c1ccnc(-c2cccc(NS(C)(=O)=O)c2)n1,-11.7% [at 2.29 µM] (inactive),–
COC(=O)[C@@]1(Cc2ccc(F)cc2)[C@H]2c3cc(C(=O)N4CCCC4)n(CCCNc4ncc(C(F)(F)F)cc4Cl)c3C[C@H]2CN1C(=O)c1ccccc1,–,3.16 µM (active)
COc1ccccc1C(=O)N1CCN(c2ccccn2)CC1,–,14.1 µM (active)
COc1ccc2c(c1)c(CC(=O)OCC(=O)O)c(C)n2C(=O)c1ccc(Cl)cc1,-5.28% [at 25.6 µM] (inactive),–
O=c1[nH]c(=O)c2nc3ccccc3nc2[nH]1,15.1% (inactive),–
